# Results taken from PubChem BioAssay AID686971 (National Center for Advancing Translational Sciences (NCATS), 2013).
# The whole screen tested about 360,000 compounds, of which about 7,500 (2.1%) were called active. Inconclusive results (about 8%) are left out. The list comes from a sample in which actives are over-represented; it also holds similar structures and randomly drawn compounds. Values without a mark were called inactive. The call rests on the fitted dose curve; in most records, active means well fitted cell-killing curve with a large enough effect; inconclusive means small, poorly fitted or top-dose-only effect, or effect the other way, or another doubt; inactive means no such curve, though single readings can be large or run the other way.
# Test: qHTS for induction of synthetic lethality in tumor cells producing 2HG: qHTS for the HT-1080-IDH1KD cell line
# Conditions: HT-1080 IDH1 knockdown viability, ATP luminescence, 48 h; series mostly up to 46.1 µM; activity, negative = toxicity: at the top concentration
# Excerpt: Unbiased genomic sequencing for 22 glioma genomes found recurrent mutation of IDH1 on chromosome 2q33, a gene encoding the cytosolic isoform of IIDH1 associated with the tri-carboxylic acid cycle (TCA) that catalyzes the oxidative decarboxylation of isocitrate, yielding alpha-ketoglutarate and CO2 via NADP+ to NADPH conversion. Subsequent studies confirmed the recurrent IDH mutations in up to 70% of secondary gliomas and in 10% of AML cases. In addition, the somatic mutation of cancer-associated IDH1 is a point mutation resulting in various amino-acid substituents at Arginine132 (IDH1 R132), a key residue found in the enzyme's active site that when mutated, results in the loss-of-function in metabolizing isocitrate but confers a gain-of-function to produce the oncometabolite 2-hydroxyglutarate (2HG). This in effect defines IDH1 as an oncogene and provides an extraordinary opportunity to discover chemical probes against mutant IDH1 that may translate into much needed new therapies for glioma and AML patients.
# This assay aims to perform a synthetic-lethal screen for chemical probes specific for 2HG-producing tumor cells using matched paired cell lines (1) HT-1080-NT fibrosarcoma cell line that overproduces 2HG and (2) HT-1080-IDH1KD cell line which has IDH1 expression knocked-down. Desirable compounds are toxic to the NT fibrosarcoma cell line but not to the IDH1KD cell line. The data in this AID corresponds to the results of the qHTS against the HT-1080 IDH1KD cell line.
# [1] Dang L, Jin S, Su SM. IDH mutations in glioma and acute myeloid leukemia. Trends of Mol Med. 2010; 16(9): 387-97.
# [2] Dang L et al. Cancer-associated IDH1 mutations produce 2-hydroxyglutarate. Nature. 2010; 465(7300):966.
# Molecular Libraries Probe Production Centers Network [MLPCN]
# NIH Chemical Genomics Center [NCGC]
# Assay Submitter (PI): Lenny Dang Ph.D., Agios Pharmaceuticals
# Suspensions of trypsinized HT-1080-IDH1KD cells were dispensed into white, tissue culture-treated, solid 1536-well plates at 5uL/well (750 cells/well final concentration) in RPMI medium supplemented with 5% FBS. Plates were incubated at 37 degrees C for 2 hours, after which 23 nL of compounds or DMSO were delivered to each well using a pin tool. Plates were then incubated at 37 degrees C for an additional 48 hours. CellTiter-Glo viability reagent (Promega) was dispensed into wells (2.5uL/well) and incubated at room temperature for 10 minutes. The plates were measured on a PerkinElmer ViewLux plate reader for luminescent signal (clear filter, 1 sec exp.). DMSO-treated control wells and media-only (no cells) control wells were used to normalize %Activity of identified toxic compounds; DMSO-treated wells corresponded to 0%Activity (100% viability), while media-only controls were used to normalize 100%Activity (0% viability). To minimize variability between cell lines, both HT-1080-NT and HT-1080-IDH1KD lines were dispensed and treated with identical compound series in single batches.
# Concentration-response curves were fitted to the signals arising from the resulting luminescence. The concentration-effect curves were then classified based on curve quality (r2), response magnitude and degree of measured activity, and compounds were subsequently categorized based on their curve class.
# Potency means the concentration at half of the fitted maximal effect.
Structure (SMILES),"activity, negative = toxicity",Potency
CCC(C)(C)c1ccc(OCC(=O)N(C)C)c(C(C)(C)CC)c1,–,20.6 µM (active)
COc1ccc(COC[C@H](CC(C)C)N2CCN(C(=O)c3cccc(C(F)(F)F)c3)CCC2=O)cc1,-17.8%,–
Cc1ccc(CNC(=O)CCNC(=O)Cn2ccc3ccccc3c2=O)cc1,-10.7%,–
CN1CCN(C(=O)c2ccc(-c3cc4nc(NCc5cccnc5)n(C)c(=O)c4s3)cc2)CC1,-0.409%,–
CCN1C(=O)[C@@H]2[C@@H]3CN(S(=O)(=O)c4ccccc4C)[C@@H](c4ccc(Cl)cc4)[C@@H]3C(=O)C[C@@H]2C1=O,4.33%,–
FC(F)(F)c1ccccc1Cc1c(-c2ccccc2)nc2c3ccccc3ccn12,0.112%,–
CCCSc1nc(NCc2ccco2)c2c3c(sc2n1)COC(C)(CC)C3 (stereo not drawn),14.4%,–
C=CCN1CCN(c2ccncc2S(=O)(=O)N2CCN(C)CC2)CC1,-2.02%,–
COc1ccc(OCCCC(=O)Oc2ccc(OC)cc2)cc1,-2%,–
O=C(NCCc1ccccc1)c1cccc(NC(=O)c2ccccc2)c1,-1.11%,–
Cc1ccc(S(=O)(=O)N(Cc2cccc([N+](=O)[O-])c2)C(=O)N2CCN(C)CC2)cc1,-11.9%,–
CCc1ccc(CNC(=O)C2CC(=O)N(CCc3ccc(C)cc3)C2)cc1 (stereo not drawn),-11.8%,–
CC(=O)Nc1ccc(S(=O)(=O)N(C)c2nc3ccccc3nc2Cl)cc1,-10.3%,–
Cc1csc(=O)n1CCC(=O)OCC(=O)Nc1ccc(N2CCOCC2)cc1,0.321%,–
CCOC(=O)Cc1ncccc1C(=O)Nc1ccc(OC(F)(F)F)cc1,–,20.6 µM (active)
COc1ccc(C(CNC(=O)CSc2ccccc2)N2CCOCC2)cc1 (stereo not drawn),5%,–
O=S(=O)(Nc1ccc(O)c2ccccc12)c1ccc(OC(F)(F)F)cc1,–,20.6 µM (active)
N=C1C(c2nc3ccccc3s2)=C(O)CN1NC(=O)c1ccc([N+](=O)[O-])cc1,–,20.6 µM (active)
CCCCC(=O)N(C)c1c(CC)nc2c(OCc3ccc(S(C)(=O)=O)cc3)cccn12,13.3%,–
Cc1ccc(C=O)c([B-](F)(F)F)c1,3.04%,–
Cc1cc(C)c(-c2c(O)c3ccccc3n(C)c2=O)c(C)c1,6.69%,–
COC(=O)C1(C(=O)OC)C/C=C\CN(S(=O)(=O)c2ccccc2[N+](=O)[O-])CCC1,6.9%,–
C[C@H](CO)N1C[C@H](C)[C@@H](CN(C)S(=O)(=O)c2ccc(F)cc2)OCc2cnnn2CCCC1=O,0.103%,–
Cc1cccc(CN2CCN(C3CN(Cc4ccccc4)S(=O)(=O)C3)CC2)c1 (stereo not drawn),-7.16%,–
COc1ccccc1CNc1nc(Nc2ccccc2Cl)c2sccc2n1,-14.8%,–

Structure (SMILES),"activity, negative = toxicity",Potency
O=[N+]([O-])c1ccc(CN2CC(N3CCC(c4ccccc4)CC3)CS2(=O)=O)cc1 (stereo not drawn),-9.12%,–
COc1cccc(/C=N/NC(=O)c2[nH]nc3c2CCc2ccccc2-3)c1O,–,3.66 µM (active)
O=c1[nH]c(CCl)nc2cc(-c3ccc(Cl)cc3)sc12,–,11.6 µM (active)
COc1cc2c(=O)n(C)c3ccccc3c2cc1OC,10.9%,–
CSc1ncc(Sc2ccccc2)c(C(=O)O)n1,12.7%,–
COc1ccc(C(C)(O)c2nc(-c3ccc(C)c(C)c3)cs2)cc1 (stereo not drawn),-17.1%,–
O=C1C(Cl)=C(Oc2ccccc2)C(=O)c2ccccc21,–,2.59 µM (active)
OC[C@H]1O[C@@H](c2nc(-c3nc(-c4ccc(F)cc4)no3)cs2)[C@H](O)[C@@H](O)[C@H]1O,9.85%,–
Nc1nonc1-n1nnc(C(=O)N/N=C\c2ccncc2)c1CN1CCCCC1,-3.01%,–
CC(=O)Nc1cc(-c2ccc(N3CCN(C)CC3)cc2)cn2c(-c3ccc(F)cc3)cnc12,–,23.1 µM (active)
CN1c2ccc(C=O)c3c(C=O)ccc(c23)N(C)C1(C)C,–,11.6 µM (active)
COc1ccc(S(=O)(=O)NC(=O)C2(C)CCN2C(=O)c2ccccc2CCc2ccccc2)cc1 (stereo not drawn),0.309%,–
O=C(CCN1CCCCC1)Nc1ccc(F)c(F)c1,-0.711%,–
C[C@@H]1CN([C@@H](C)CO)C(=O)CCCn2cc(nn2)CO[C@H]1CN(C)S(=O)(=O)c1ccc(-n2cccn2)cc1,0.687%,–
CC1(C(=O)NS(=O)(=O)c2ccccc2)CCN1C(=O)c1ccccc1 (stereo not drawn),20.7%,–
COc1ccc(CCNC(=O)CN(c2ccccc2)S(=O)(=O)c2ccccc2)cc1,-17.4%,–
Oc1ccc(N2CCN(C(=S)NCc3ccccc3)CC2)cc1,–,16.4 µM (active)
O=C(Nc1cccc(Cc2ccccc2)c1)Nc1ccc2nc([C@@H]3O[C@H](CO)[C@@H](O)[C@H](O)[C@H]3O)[nH]c2c1,27.1%,–
CS(=O)(=O)Nc1ccc(C2=NN(S(C)(=O)=O)C(c3cccs3)C2)cc1 (stereo not drawn),10.5%,–
Cc1cccc(-c2cnc(C(O)c3cc(C)cc(C)c3)[nH]2)c1 (stereo not drawn),-12.6%,–
O=C(N/N=C\c1cccnc1)c1cc(-c2ccccc2)nc2c(Cl)cccc12,–,9.2 µM (active)
CC(C)C1CC2=C(C(=O)OC(C)(C)O2)C(c2ccc(F)cc2)O1 (stereo not drawn),6.13%,–
CCOC(=O)[C@]12CCC=C1N(CCC1=CCCCC1)C(=O)[C@H](CC(=O)NCc1ccc(C)o1)C2,-10.4%,–
CC(=O)c1ccc(Nc2nc(C(N)c3ccccc3Cl)cs2)cc1 (stereo not drawn),-21.8%,–
COc1ccc(C(=O)NN(C)c2nc(-c3ccccc3)cc(C)c2S(C)(=O)=O)cc1,4.2%,–

Structure (SMILES),"activity, negative = toxicity",Potency
CCN(CC)C(=O)C1=C(C)N(Cc2ccc(F)cc2)C(=O)C(CC(=O)NCc2cccc3ccccc23)C1 (stereo not drawn),-2.6%,–
COc1ccc(C(C)(NC(C)=O)c2nc(-c3ccc(S(C)(=O)=O)cc3)cs2)cc1 (stereo not drawn),8.14%,–
CC(C)CN1CCC1(C)C(=O)Nc1ccc(OC(F)F)cc1 (stereo not drawn),2.39%,–
Cc1ccc(Oc2ccc3c(c2)C(=O)N(c2cccc4cccnc24)C3=O)cc1,7.05%,–
Cc1[nH]n(-c2ccc([N+](=O)[O-])cc2)c(=O)c1C=NCCN1CCN(C(=O)c2ccccc2F)CC1,-28.4%,–
COC(=O)COc1cccc2c(=O)n(CC(=O)NCCc3ccc(OC)c(OC)c3)ccc12,8.42%,–
CC1(C(=O)NCc2ccc3c(c2)OCO3)CCN1C(=O)Cc1cccc2ccccc12 (stereo not drawn),2.6%,–
CCc1ccc(-n2c(SCc3cc(=O)n4cc(Br)ccc4n3)nc3[nH]ncc3c2=O)cc1,–,18.4 µM (active)
O=C(CN1C(=O)NC2(CCc3ccccc32)C1=O)NC1CCCCC1 (stereo not drawn),0.155%,–
O=NN(CCCl)C(=O)NCCc1cccc[n+]1[O-],17.2%,–
Cc1nc(N2CCOCC2)c2c(C)c(C(=O)Nc3ccc(C(F)(F)F)cc3)sc2n1,–,20.6 µM (active)
CCc1nc2c(OCCOc3ccccc3)cccn2c1N(C)C(=O)c1cccs1,5.52%,–
C[C@H]1CN([C@@H](C)CO)C(=O)CCCn2cc(nn2)CO[C@@H]1CN(C)S(=O)(=O)c1ccccc1C#N,6.94%,–
CC(C)Cc1ccc(-c2cc3nc(NCc4cccc(Cl)c4)ccn3n2)cc1,–,20.6 µM (active)
COc1ccc(Cl)cc1NC(=O)CN(C)C(=O)c1cn(-c2ccccc2)nc1-c1cccs1,-3.23%,–
CSc1nnc(NC(=O)c2nc(S(=O)(=O)Cc3ccc(C)cc3)ncc2Cl)s1,–,6.51 µM (active)
CN1CCN(c2ccncc2S(=O)(=O)N2CCCC2)CC1,4.49%,–
CC(C)NC(=O)N1Cc2cc(C(=O)NCC(F)(F)F)nc(-c3cccc(-c4cc5ccccc5o4)c3)c2[C@@H]1CCO,-18.3%,–
CCc1ccc(NC(=O)Cn2nnc(C(=O)NCc3ccc(OC)cc3)c2N)cc1,-1.58%,–
CCOc1ccc(-c2cc(C(=O)N/N=C/c3ccc(O)cc3)c3ccccc3n2)cc1,–,5.8 µM (active)
C[C@@H]1CN([C@@H](C)CO)C(=O)c2c(c3ccccc3n2C)-c2ccccc2CO[C@H]1CN(C)C(=O)C1CC1,4.26%,–
CC1(C(=O)Nc2ccccc2Br)CCN1C(=O)CC1CC1 (stereo not drawn),3.95%,–
COC(=O)C[C@@H]1C=C[C@@H](NC(=O)c2cccnc2)[C@@H](CO)O1,8.29%,–
CN(C)CCNC(=O)c1ccc(Cl)c2cc3ccccc3nc12,–,10.3 µM (active)
O=C(NCCN1CCOCC1)c1ccc2c(c1)N(Cc1cccc(Cl)c1)C(=O)c1ccccc1S2(=O)=O,-10.9%,–

Structure (SMILES),"activity, negative = toxicity",Potency
CCN(CC)CCN(C)C(c1ccnc2ccccc12)c1nnnn1-c1ccc2c(c1)OCCO2 (stereo not drawn),-2.65%,–
Cc1ccccc1S(=O)(=O)NC(=O)C1(C)CCN1C(=O)C1(c2ccccc2)CCCC1 (stereo not drawn),0.534%,–
COC(=O)c1ccc2nc(-c3ccc(Cl)cc3)c(Cc3cccc(F)c3)n2c1,9.38%,–
O=S1(=O)CC(N2CCN(CCO)CC2)CN1Cc1cn(Cc2ccc(Cl)cc2)nn1 (stereo not drawn),6.6%,–
O=C(NC(Cc1c[nH]c2ccccc12)C(=O)N/N=C/c1ccc(Br)cc1)c1cccs1 (stereo not drawn),–,32.6 µM (active)
Cc1cc(C(=O)N2CCCC2(C)C(=O)O)c(C)o1 (stereo not drawn),12.2%,–
CC(=O)Nc1ccc(C=CC(=O)c2ccc([N+](=O)[O-])cc2)cc1,6.51%,–
COc1cc(CCN=Cc2ccccc2O)c([N+](=O)[O-])cc1OC,20.8%,–
COC(=O)c1ccc(C2CC(=O)Nc3cc(OC)c(OC)cc32)cc1 (stereo not drawn),-7.3%,–
CCOC(=O)N(C)c1c(CC)nc2c(OCc3ccccc3C(=O)OC)cccn12,-3.5%,–
CCn1c(SCC(=O)Nc2ccc3c(c2)OCCO3)nnc1-c1ccncc1,14.6%,–
COc1ccc(C(=O)NCC(=O)N/N=C/c2ccc([N+](=O)[O-])o2)cc1OC,–,14.6 µM (active)
O=S(=O)(NCCCc1ccccc1)c1ccc(Br)cc1,2.69%,–
C[C@@H]1CN([C@H](C)CO)S(=O)(=O)c2ccc(C#C[C@@H](C)O)cc2O[C@@H]1CN(C)Cc1ccc(-c2ccccc2)cc1,-29.6%,–
CN1CCN(C(=O)c2ccc(NC(=O)c3ccc(Br)o3)cc2)CC1,1.04%,–
Cc1onc(-c2ccccc2)c1-c1nnc(COC(=O)c2ccc(N(C)C)cc2)o1,-11.6%,–
CN(C)C(=O)c1cccc(-c2cnc3c(NC=O)cc(-c4ccc(C(=O)N5CCOCC5)cc4)cn23)c1,-13.6%,–
Cc1ccc(S(=O)(=O)N2C[C@@H](C)[C@]3(C2)[C@H](O)[C@H](OC(=O)NCc2ccccc2)C[C@H]2C(=O)N(c4ccccc4)C(=O)[C@H]23)cc1,-0.522%,–
COC(=O)C1C(=O)NCC1c1ccc(C)cc1 (stereo not drawn),15.5%,–
CCC(=C/c1sc2ccc3ccccc3c2[n+]1C)/C=C1\Sc2ccc3ccccc3c2N1C,–,5.17 µM (active)
COc1ccc(/C=N/NC(=O)c2ccncc2)cc1CN1CCCc2ccccc21,-7.69%,–
O=C(O)c1ccc(NC(=O)c2cn(-c3ccccc3)nc2-c2ccc(Cl)cc2)cc1,–,20.6 µM (active)
Cc1ccc(CS(=O)(=O)c2ncc(Cl)c(C(=O)Nc3nnc(C)s3)n2)cc1,–,20.6 µM (active)
